From PubChem BioAssay
Anthrax LF prot: anthrax lethal factor protease inhibition; 360,000 tested, 0.12% active; P15917; inhibition, % at 10 µM; AID 588501; multiplex microsphere protease cleavage assay, LF; note: plate controls were buffer without enzyme for full effect and enzyme alone for no effect
Target sequence (P15917 whole entry, looked up): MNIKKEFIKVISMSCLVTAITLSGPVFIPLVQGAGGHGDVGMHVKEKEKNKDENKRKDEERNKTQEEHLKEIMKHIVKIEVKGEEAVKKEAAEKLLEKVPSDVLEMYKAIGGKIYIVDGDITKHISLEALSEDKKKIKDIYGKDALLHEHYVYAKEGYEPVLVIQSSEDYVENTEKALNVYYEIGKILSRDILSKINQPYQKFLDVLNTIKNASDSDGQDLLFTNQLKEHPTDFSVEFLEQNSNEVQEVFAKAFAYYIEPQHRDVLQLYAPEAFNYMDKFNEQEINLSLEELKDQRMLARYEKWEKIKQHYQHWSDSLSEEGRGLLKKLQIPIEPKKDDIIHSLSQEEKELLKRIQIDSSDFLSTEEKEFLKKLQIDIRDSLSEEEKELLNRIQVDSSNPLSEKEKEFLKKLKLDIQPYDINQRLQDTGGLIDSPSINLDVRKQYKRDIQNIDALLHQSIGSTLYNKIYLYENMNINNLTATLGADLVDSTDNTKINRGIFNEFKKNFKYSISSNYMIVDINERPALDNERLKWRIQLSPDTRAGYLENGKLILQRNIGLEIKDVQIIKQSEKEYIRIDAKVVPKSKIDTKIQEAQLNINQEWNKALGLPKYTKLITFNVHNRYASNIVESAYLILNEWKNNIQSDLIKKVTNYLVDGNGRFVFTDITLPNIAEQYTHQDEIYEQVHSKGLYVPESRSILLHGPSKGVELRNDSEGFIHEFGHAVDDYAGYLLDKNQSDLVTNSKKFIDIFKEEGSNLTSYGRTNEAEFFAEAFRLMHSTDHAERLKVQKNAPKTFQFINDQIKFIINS
BoNT A protease: blocks Botulinum neurotoxin A light chain protease | inhibition, % at 10 µM | multiplex microsphere protease substrate cleavage, flow cytometry | AID 588499 | 360,000 tested, 0.17% active; note: plate controls were buffer without enzyme for full effect and enzyme alone for no effect
3CLpro inhibitor: SARS-CoV 3CLpro protease inhibition; recombinant SARS-CoV 3CLpro, quenched FRET peptide cleavage; inhibition, % at 6 µM; 290,000 tested, 0.14% active; in the data active = inhibition above about 12%
Bead autofluor: compound fluorescence in toxin protease inhibitor counterscreen; compound autofluorescence counterscreen, microsphere flow cytometry; stronger effect = higher value; fluorescence intensity (no concentration beside the values); 360,000 tested, 3.1% active; AID 624483; in the data active = fluorescence intensity above about 16000; inconclusive = no clear call, values can overlap the other calls
BoNT F protease: blocks Botulinum neurotoxin F light chain protease; Multiplex microsphere protease cleavage assay, flow cytometry; inhibition, % at 10 µM; 360,000 tested, 0.22% active; in the data active = inhibition above about 35%, passing the limit was not always enough; inconclusive = no clear call, values can overlap the other calls; note: plate controls were buffer without enzyme for full effect and enzyme alone for no effect
* = called active by the depositor. A selection: hits, their analogues and other compounds. The true share with any hit is near 3.5%. Cut-off read from the data, not from the text of the source, unless noted: active = inhibition above about 30%; inconclusive = no clear call, values can overlap the other calls; inactive = below that.

How did CC(=O)c1cc2c(cc1NS(=O)(=O)c1ccccc1)OCO2 do in these assays?
Anthrax LF prot: -7.0; BoNT A protease: -4.7; 3CLpro inhibitor: -7.0; Bead autofluor: 20902*; BoNT F protease: -8.1

How did O=C(CSc1nnc(-c2cccnc2)o1)NNC(=O)c1ccc(Br)cc1 do in these assays?
Anthrax LF prot: 0.0; BoNT A protease: -0.3; 3CLpro inhibitor: -4.3; Bead autofluor: 4267; BoNT F protease: -3.4

Results for COc1cccc(C(=O)N2CCN(S(C)(=O)=O)CC2)c1 ?
Anthrax LF prot: -4.9; BoNT A protease: -0.6; 3CLpro inhibitor: -3.3; Bead autofluor: 23027*; BoNT F protease: -0.1

How did COC(=O)c1ccc(Cl)c(NC(=O)NC2CCCCC2)c1 do in these assays?
Anthrax LF prot: -3.2; BoNT A protease: 0.2; 3CLpro inhibitor: 0.7; Bead autofluor: 2995; BoNT F protease: -4.4

Results for COc1ccc(N=Cc2c(O)n(-c3cccc(C)n3)c(=O)c3ccccc23)c(OC)c1 ?
Anthrax LF prot: 62.9*; BoNT A protease: 4.1; 3CLpro inhibitor: -2.4; Bead autofluor: 3217; BoNT F protease: inconclusive

How did CCn1c(SCC(=O)N2CCN(c3ccc(F)cc3)CC2)nnc1-c1ccncc1 do in these assays?
Anthrax LF prot: 1.1; BoNT A protease: -1.6; 3CLpro inhibitor: -4.3; Bead autofluor: 20103*; BoNT F protease: -3.6

How did CCCCCc1nnc(NC(=O)C2CCCO2)s1 (configuration not stated) do in these assays?
Anthrax LF prot: 1.6; BoNT A protease: -2.9; 3CLpro inhibitor: 0.6; Bead autofluor: 20636*; BoNT F protease: -3.6

What do the screens show for `NS(=O)(=O)c1ccc(CNC(=O)C23CC4CC(CC(C4)C2)C3)cc1`?
Anthrax LF prot: -2.6; BoNT A protease: 0.4; 3CLpro inhibitor: -5.7; Bead autofluor: 3115; BoNT F protease: -2.8

How did Cc1cc2c(c(=O)o1)C1(C)CC(C)(O2)c2c(cc(C)oc2=O)O1 do in these assays?
Anthrax LF prot: -4.4; BoNT A protease: -0.6; Bead autofluor: 5754; BoNT F protease: -4.3

How did CCN=C1S/C(=C\c2cc(OCC)c(O)cc2Br)C(=O)N1CC do in these assays?
Anthrax LF prot: 30.2*; BoNT A protease: 6.8; 3CLpro inhibitor: 2.2; Bead autofluor: 6185; BoNT F protease: 72.5*

How did O=C(Nc1ccccc1Oc1ccccc1)c1cccc([N+](=O)[O-])c1 do in these assays?
Anthrax LF prot: -1.4; BoNT A protease: inconclusive; 3CLpro inhibitor: 4.6; Bead autofluor: 20430*; BoNT F protease: -2.8

What do the screens show for `CCOC(=O)c1sc(NC(=O)CCN2C(=O)c3ccccc3C2=O)c(C(=O)OCC)c1C`?
Anthrax LF prot: -2.2; BoNT A protease: -0.8; 3CLpro inhibitor: -0.9; Bead autofluor: 2375; BoNT F protease: -5.2

Results for O=[N+]([O-])c1ccc(CSc2ncnc3c2ncn3[C@@H]2O[C@H](CO)[C@@H](O)[C@H]2O)cc1 ?
Anthrax LF prot: -6.8; BoNT A protease: -0.8; Bead autofluor: 5123; BoNT F protease: -3.9

What do the screens show for `CCN1C(=O)C2(C(C#N)=C(N)Oc3n[nH]c(-c4ccccc4)c32)c2ccccc21` (configuration not stated)?
Anthrax LF prot: -1.2; BoNT A protease: 0.1; 3CLpro inhibitor: -1.0; Bead autofluor: 16247*; BoNT F protease: -0.5

What do the screens show for `COc1ccc(C2SCC(=O)Nc3c2c(=O)[nH]n3C2CCCCCC2)cc1OC` (configuration not stated)?
Anthrax LF prot: -8.8; BoNT A protease: inconclusive; 3CLpro inhibitor: -1.2; Bead autofluor: 18575*; BoNT F protease: 2.6

How did CCOc1ccccc1CNC(=O)C1CCCN(c2nnc(C)c3c(C)n(-c4ccccc4)nc23)C1 (configuration not stated) do in these assays?
Anthrax LF prot: 2.1; BoNT A protease: -7.8; 3CLpro inhibitor: -1.9; Bead autofluor: 19018*; BoNT F protease: 13.5

What do the screens show for `C=CCn1cnc2c(c1=O)c1nc3ccccc3nc1n2/N=C/c1cccc(OC)c1`?
Anthrax LF prot: 0.1; BoNT A protease: inconclusive; Bead autofluor: 21328*; BoNT F protease: 8.4

How did Cc1ccc2c3c(cccc13)-c1ccccc1C2=O do in these assays?
Anthrax LF prot: 43.7*; BoNT A protease: 73.9*; 3CLpro inhibitor: 1.9; Bead autofluor: 6102; BoNT F protease: 28.1

Results for Cc1oc(=O)c(NC(=O)c2cccc(Cl)c2)cc1C(=O)c1ccccc1 ?
Anthrax LF prot: -0.5; BoNT A protease: inconclusive; 3CLpro inhibitor: 6.8; Bead autofluor: 21979*; BoNT F protease: 1.4

What do the screens show for `O=C(Nc1ccccc1F)c1cnccn1`?
Anthrax LF prot: -2.4; BoNT A protease: -0.3; 3CLpro inhibitor: 2.1; Bead autofluor: 4468; BoNT F protease: -1.5

Results for Cc1ccc(-c2csc3ncn(CC(N)=O)c(=O)c23)cc1C ?
Anthrax LF prot: -2.5; BoNT A protease: 0.9; 3CLpro inhibitor: -3.7; Bead autofluor: 4624; BoNT F protease: 4.5

What do the screens show for `O=C1CC(C(=O)O)c2ccccc2N1` (configuration not stated)?
Anthrax LF prot: 2.1; BoNT A protease: 18.4; 3CLpro inhibitor: -6.1; Bead autofluor: 9635; BoNT F protease: 29.3

What do the screens show for `Cc1cc(S(=O)(=O)Nc2cccc(C(=O)O)c2)c(C)c(S(=O)(=O)c2ccc(Cl)cc2)c1`?
Anthrax LF prot: 1.7; BoNT A protease: 5.0; 3CLpro inhibitor: -0.8; Bead autofluor: 3561; BoNT F protease: 0.1

Results for O=[N+]([O-])c1c(NCCCO)cc(Sc2nc3ccccc3s2)c2nonc12 ?
Anthrax LF prot: -1.8; BoNT A protease: inconclusive; 3CLpro inhibitor: 3.4; Bead autofluor: 23409*; BoNT F protease: 1.9

What do the screens show for `CN(C)c1ccc(/C=N/NC(=O)C(O)(c2ccccc2)c2ccccc2)o1`?
Anthrax LF prot: -2.0; BoNT A protease: inconclusive; 3CLpro inhibitor: -8.0; Bead autofluor: 16827*; BoNT F protease: -1.4

How did COc1ccc(/C=N/NC(=O)c2cc(C34CC5CC(CC(C5)C3)C4)[nH]n2)cc1OC do in these assays?
Anthrax LF prot: 1.1; BoNT A protease: 3.2; 3CLpro inhibitor: 2.6; Bead autofluor: 2286; BoNT F protease: 39.6*

How did COc1ccccc1OCCNC1CCCC1 do in these assays?
Anthrax LF prot: 2.7; BoNT A protease: 0.4; 3CLpro inhibitor: 2.4; Bead autofluor: 21707*; BoNT F protease: 1.9

How did COc1ccc(-c2nn3c(C4CCCCC4)nnc3s2)cc1OC do in these assays?
Anthrax LF prot: -3.2; BoNT A protease: -0.4; 3CLpro inhibitor: 3.3; Bead autofluor: 16665*; BoNT F protease: 2.2

Results for Cc1ccc(O)c(CNc2nc3ccccc3n2C(C)C)c1 ?
Anthrax LF prot: -2.0; BoNT A protease: -2.2; 3CLpro inhibitor: 1.9; Bead autofluor: 3526; BoNT F protease: 37.7*

How did CCN1C=CC(=C2C(=O)c3ccccc3C2=O)C=C1 do in these assays?
Anthrax LF prot: -5.0; BoNT A protease: -3.9; 3CLpro inhibitor: 0.8; Bead autofluor: 17505*; BoNT F protease: -9.1

Results for O=C(Nc1ccccc1N1CCCC1)C1CCN(S(=O)(=O)c2ccccc2)CC1 ?
Anthrax LF prot: -7.8; BoNT A protease: -0.5; Bead autofluor: 6505; BoNT F protease: -15.0

How did CCc1ccc(CCC(=O)Nc2nc(CC(C)=O)ns2)o1 do in these assays?
Anthrax LF prot: -2.5; BoNT A protease: 1.2; 3CLpro inhibitor: 0.6; Bead autofluor: 16142*; BoNT F protease: 0.9
